Results: the supplement of paper PMC8975748
Where a name gives a salt, the structure may show the parent alone. ± gives the standard deviation of the averaged measurements.

Tests used:
[1] = tested on: Saccharomyces cerevisiae BY4741 SeMeCo community; experiment: mean cell size (pixel area) (pixels); higher = larger cells; settings: 10 µM; 24 h; SM minimal medium
Procedure, shortened: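 Mean cell pixel area per well was measured in a four-plasmid fluorescent community of Saccharomyces cerevisiae BY4741, where every plasmid complements one auxotrophy and carries a fluorescent marker. Cells from an overnight preculture at OD600 = 1.0 were diluted to OD600 = 0.3 and dispensed at 70 µl into 384-well plates acoustically predosed with drug to a final 10 µM in SM medium. Incubation lasted 24 h, followed by paraformaldehyde fixation, automated confocal imaging and analysis in Harmony. Reported figures are averaged over 3 replicates. Same SeMeCo high-content imaging drug screen: Selleck FDA-approved drugs at 10 µM, 24 h in SM medium, 384-well plates, 3 replicates.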

[2] = tested on: Saccharomyces cerevisiae BY4741 SeMeCo community; experiment: z-score of prototroph abundance vs DMSO median; higher = larger share of this subpopulation than in DMSO controls; settings: 10 µM; 24 h; SM minimal medium; subpopulation (auxotrophy): Prototroph
Procedure, shortened: (§1)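 Cells of a Saccharomyces cerevisiae BY4741 community, carrying four plasmids that each restored one auxotrophy and encoded a distinct fluorescent protein, were pre-grown overnight to OD600 1.0 and diluted to 0.3. A 70 µl volume was added to 384-well plates acoustically predosed with library drugs (10 µM final) and grown 24 h in minimal SM medium. After paraformaldehyde fixation, automated confocal microscopy was used, with single-auxotroph fluorescent strains for thresholds and autofluorescence correction. The abundance of each subpopulation was scored as a z-score against the vehicle-well median.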

[3] = tested on: Saccharomyces cerevisiae BY4741 SeMeCo community; experiment: z-score of subpopulation abundance vs DMSO median, subpopulation auxotrophic for M; higher = larger share of this subpopulation than in DMSO controls; settings: 10 µM; 24 h; SM minimal medium; subpopulation (auxotrophy): M
Procedure, shortened: as §1

[4] = tested on: Saccharomyces cerevisiae BY4741 SeMeCo community; experiment: z-score of subpopulation abundance vs DMSO median, subpopulation auxotrophic for L; higher = larger share of this subpopulation than in DMSO controls; settings: 10 µM; 24 h; SM minimal medium; subpopulation (auxotrophy): L
Procedure, shortened: as §1

[5] = tested on: Saccharomyces cerevisiae BY4741 SeMeCo community; experiment: z-score of subpopulation abundance vs DMSO median, subpopulation auxotrophic for U; higher = larger share of this subpopulation than in DMSO controls; settings: 10 µM; 24 h; SM minimal medium; subpopulation (auxotrophy): U
Procedure, shortened: as §1

[6] = tested on: Saccharomyces cerevisiae BY4741 SeMeCo community; experiment: z-score of subpopulation abundance vs DMSO median, subpopulation auxotrophic for H; higher = larger share of this subpopulation than in DMSO controls; settings: 10 µM; 24 h; SM minimal medium; subpopulation (auxotrophy): H
Procedure, shortened: as §1

[7] = tested on: Saccharomyces cerevisiae BY4741 SeMeCo community; experiment: z-score of subpopulation abundance vs DMSO median, subpopulation auxotrophic for LU; higher = larger share of this subpopulation than in DMSO controls; settings: 10 µM; 24 h; SM minimal medium; subpopulation (auxotrophy): LU
Procedure, shortened: as §1

[8] = tested on: Saccharomyces cerevisiae BY4741 SeMeCo community; experiment: z-score of subpopulation abundance vs DMSO median, subpopulation auxotrophic for LM; higher = larger share of this subpopulation than in DMSO controls; settings: 10 µM; 24 h; SM minimal medium; subpopulation (auxotrophy): LM
Procedure, shortened: as §1

[9] = tested on: Saccharomyces cerevisiae BY4741 SeMeCo community; experiment: z-score of subpopulation abundance vs DMSO median, subpopulation auxotrophic for HM; higher = larger share of this subpopulation than in DMSO controls; settings: 10 µM; 24 h; SM minimal medium; subpopulation (auxotrophy): HM
Procedure, shortened: as §1

[10] = tested on: Saccharomyces cerevisiae BY4741 SeMeCo community; experiment: z-score of subpopulation abundance vs DMSO median, subpopulation auxotrophic for HU; higher = larger share of this subpopulation than in DMSO controls; settings: 10 µM; 24 h; SM minimal medium; subpopulation (auxotrophy): HU
Procedure, shortened: as §1

[11] = tested on: Saccharomyces cerevisiae BY4741 SeMeCo community; experiment: z-score of subpopulation abundance vs DMSO median, subpopulation auxotrophic for UM; higher = larger share of this subpopulation than in DMSO controls; settings: 10 µM; 24 h; SM minimal medium; subpopulation (auxotrophy): UM
Procedure, shortened: as §1

[12] = tested on: Saccharomyces cerevisiae BY4741 SeMeCo community; experiment: z-score of subpopulation abundance vs DMSO median, subpopulation auxotrophic for HL; higher = larger share of this subpopulation than in DMSO controls; settings: 10 µM; 24 h; SM minimal medium; subpopulation (auxotrophy): HL
Procedure, shortened: as §1

[13] = tested on: Saccharomyces cerevisiae BY4741 SeMeCo community; experiment: z-score of subpopulation abundance vs DMSO median, subpopulation auxotrophic for HLU; higher = larger share of this subpopulation than in DMSO controls; settings: 10 µM; 24 h; SM minimal medium; subpopulation (auxotrophy): HLU
Procedure, shortened: as §1

[14] = tested on: Saccharomyces cerevisiae BY4741 SeMeCo community; experiment: z-score of subpopulation abundance vs DMSO median, subpopulation auxotrophic for HLM; higher = larger share of this subpopulation than in DMSO controls; settings: 10 µM; 24 h; SM minimal medium; subpopulation (auxotrophy): HLM
Procedure, shortened: as §1

[15] = tested on: Saccharomyces cerevisiae BY4741 SeMeCo community; experiment: z-score of subpopulation abundance vs DMSO median, subpopulation auxotrophic for HUM; higher = larger share of this subpopulation than in DMSO controls; settings: 10 µM; 24 h; SM minimal medium; subpopulation (auxotrophy): HUM
Procedure, shortened: as §1

[16] = tested on: Saccharomyces cerevisiae BY4741 SeMeCo community; experiment: z-score of subpopulation abundance vs DMSO median, subpopulation auxotrophic for LUM; higher = larger share of this subpopulation than in DMSO controls; settings: 10 µM; 24 h; SM minimal medium; subpopulation (auxotrophy): LUM
Procedure, shortened: as §1

[17] = tested on: Saccharomyces cerevisiae BY4741 SeMeCo community; experiment: z-score of subpopulation abundance vs DMSO median, subpopulation auxotrophic for HLUM; higher = larger share of this subpopulation than in DMSO controls; settings: 10 µM; 24 h; SM minimal medium; subpopulation (auxotrophy): HLUM
Procedure, shortened: as §1

Row | SMILES | mean cell size [1] | z-score of prototroph abundance [2] | z-score of subpopulation abundance [3] | z-score of subpopulation abundance [4] | z-score of subpopulation abundance [5] | z-score of subpopulation abundance [6] | z-score of subpopulation abundance [7] | z-score of subpopulation abundance [8] | z-score of subpopulation abundance [9] | z-score of subpopulation abundance [10] | z-score of subpopulation abundance [11] | z-score of subpopulation abundance [12] | z-score of subpopulation abundance [13] | z-score of subpopulation abundance [14] | z-score of subpopulation abundance [15] | z-score of subpopulation abundance [16] | z-score of subpopulation abundance [17]
1 | Cn1nnnc1SCC1=C(C(=O)O)N2C(=O)[C@@H](NC(=O)[C@H](OC=O)c3ccccc3)[C@H]2SC1 [Cefamandole nafate] | 12.6 ± 0.23 | -0.92 | 0.49 | 0.3 | 0.1 | 0.14 | -1.46 | 0.72 | 0.71 | 0.51 | 2.08 | 0.65 | 0.38 | -0.57 | -0.54 | 0.16 | 0.78
2 | N#CC(c1ccc(Cl)cc1)c1c(Cl)cc(-n2ncc(=O)[nH]c2=O)cc1Cl (stereo not given) [Diclazuril] | 12.52 ± 0.088 | 1.02 | 0.92 | -0.07 | -1.07 | -0.16 | -0.92 | -0.81 | -0.31 | -0.93 | -1.39 | -0.28 | -0.02 | 0.16 | -0.94 | -0.7 | 0.35
3 | Oc1c(I)cc(Cl)c2cccnc12 [Clioquinol] | 13.1 ± 0.49 | -17.7 | -0.87 | -0.06 | -1.64 | 9.23 | 10.4 | 5.23 | 37.7 | 16 | 6.49 | 9.34 | 41 | 119 | 16.6 | 9.68 | 22.7
4 | CN(CCN1CCC(OC(=O)Nc2ccccc2-c2ccccc2)CC1)C(=O)c1ccc(CN2CCC(C(N)=O)CC2)cc1 [Revefenacin] | 12.17 ± 0.043 | -0.26 | 1.54 | -0.42 | 0.17 | -0.6 | 0.12 | 0.16 | 0.49 | -0.27 | 0.92 | -0.32 | -0.13 | -0.49 | 0.24 | 0.17 | -0.7
5 | COc1cc(N)c(Cl)cc1C(=O)NC1CCN(CCCOc2ccc(F)cc2)CC1OC (stereo not given) [Cisapride hydrate] | 12.52 ± 0.044 | -0.46 | 0.32 | -0.75 | 0.95 | – | 0.83 | -0.23 | 0.29 | 1.34 | 0.98 | -0.17 | 0.05 | 0.12 | 0.84 | -0.28 | -0.3
6 | CCOC(=O)C1=C(C)NC(C)=C(C(=O)OCC)C1c1ccccc1/C=C/C(=O)OC(C)(C)C [Lacidipine] | 12.5 ± 0.14 | 0.54 | 3.48 | 1.08 | -3.36 | 1.2 | -2.51 | 1.6 | 1.9 | -2.93 | -2.61 | -0.42 | -0.94 | 1.17 | -0.96 | -1.16 | -0.21
7 | CCCCN1CCCCC1C(=O)Nc1c(C)cccc1C (stereo not given) [Bupivacaine HCl] | 12.48 ± 0.1 | 0.23 | 0.05 | -0.57 | 0.36 | 0.67 | -0.05 | -0.93 | 0.01 | -0.26 | 0.27 | -0.36 | -0.41 | 0.32 | -0.41 | -0.72 | -0.67
8 | COc1ccc2cc([C@H](C)C(=O)O)ccc2c1 [Naproxen] | 13 ± 0.17 | 2.14 | -1.11 | -0.03 | -1.21 | 0.45 | -1.6 | -0.86 | -0.37 | -1.2 | -2.93 | 0.23 | -0.86 | 1.33 | -1.97 | -0.97 | -0.08
9 | CC(=O)N[C@H]1[C@H]([C@H](O)[C@H](O)CO)OC(C(=O)O)=C[C@@H]1NC(=N)N [Zanamivir] | 11.9 ± 0.17 | -0.31 | 0.82 | 1.27 | -1.03 | 0.63 | -0.15 | 1.52 | 0.87 | -0.41 | -0.2 | 1.66 | 0.56 | 0.19 | 0.23 | 0.82 | 0.38
10 | CC[C@H]1OC(=O)[C@H](C)[C@@H](O[C@H]2C[C@@](C)(OC)[C@@H](O)[C@H](C)O2)[C@H](C)[C@@H](O[C@@H]2O[C@H](C)C[C@H](N(C)C)[C@H]2O)[C@](C)(O)C[C@@H](C)C(=O)[C@H](C)[C@@H](O)[C@]1(C)O [Erythromycin thiocyanate] | 12.1 ± 0.14 | 0.64 | 0.78 | -0.64 | 0.41 | -1.72 | -0.22 | 0.36 | 0.23 | -0.7 | 0.06 | -0.71 | -0.56 | -0.68 | -0.41 | -0.09 | 0
11 | Cc1ccc(O)c([C@H](CCN(C(C)C)C(C)C)c2ccccc2)c1 [Tolterodine tartrate] | 12.36 ± 0.069 | -0.65 | 0.22 | 0.31 | -0.01 | -0.19 | -0.23 | 1.32 | 0.62 | 0.88 | 1.04 | -0.22 | 0.29 | -0.01 | 1.13 | 1.3 | -0.2
12 | C=CC1=C(C(=O)O)N2C(=O)[C@@H](NC(=O)/C(=N\OCC(=O)O)c3csc(N)n3)[C@H]2SC1 [Cefixime] | 12.52 ± 0.039 | 0.71 | -0.61 | -0.33 | 0.43 | -0.5 | -0.02 | -0.13 | -0.97 | 0.1 | -0.25 | -0.16 | -0.72 | -0.25 | -0.75 | -1.01 | -0.73
13 | CC[C@H](C)C(=O)O[C@H]1C[C@H](O)C=C2C=C[C@H](C)[C@H](CC[C@@H](O)C[C@@H](O)CC(=O)O)[C@H]21 [Pravastatin] | 12.2 ± 0.19 | -1.08 | 0.52 | -0.43 | 1.19 | – | 0.89 | 0.2 | 0.47 | 1.19 | 1.36 | 0.42 | -0.44 | -0.51 | 1.56 | 0.59 | -0.51
14 | CCN(CC)CCOc1ccc2c(c1)C(=O)c1cc(OCCN(CC)CC)ccc1-2 [Tilorone dihydrochloride] | 12.3 ± 0.13 | 0.72 | -1.12 | -0.72 | 0.24 | – | -0.27 | -0.86 | -1.02 | 0.05 | -0.31 | -0.65 | -0.23 | 0.21 | -0.66 | -0.39 | -0.11
